Measurements: PMC11006913

Assays:
Assay in all cases: PBM; 200 nM protein, PBS
Conditions in all cases: dsDNA, one strand shown
HESX1 [1] = biological target: HESX1 (Homo sapiens, UniProt Q9UBX0 95-180, R165K)
SHOX [2] = biological target: SHOX (Homo sapiens, UniProt O15266 103-189)
HESX1 [3] = biological target: HESX1 (Homo sapiens, UniProt Q9UBX0 95-180)
SHOX [4] = biological target: SHOX (Homo sapiens, UniProt O15266 103-189, R173C)
HESX1 [5] = biological target: HESX1 (Homo sapiens, UniProt Q9UBX0 95-180, R109Q)
HESX1 [6] = biological target: HESX1 (Homo sapiens, UniProt Q9UBX0 95-180, P111T)
HESX1 [7] = biological target: HESX1 (Homo sapiens, UniProt Q9UBX0 95-180, F115L)
ALX4 [8] = biological target: ALX4 (Homo sapiens, UniProt Q9H161 200-286)
PRRX1 [9] = biological target: PRRX1 (Homo sapiens, UniProt P54821 80-166, F113S)
ALX4 [10] = biological target: ALX4 (Homo sapiens, UniProt Q9H161 200-286, Q225E)
ALX1 [11] = biological target: ALX1 (Homo sapiens, UniProt Q15699 118-204, L144V)
ALX1 [12] = biological target: ALX1 (Homo sapiens, UniProt Q15699 118-204, L144R)
PROP1 [13] = biological target: PROP1 (Homo sapiens, UniProt O75360 56-141)
PROP1 [14] = biological target: PROP1 (Homo sapiens, UniProt O75360 56-141, R99H)
ALX3 = ALX3 (Homo sapiens, UniProt O95076 139-225, L168Q)
PROP1 [15] = biological target: PROP1 (Homo sapiens, UniProt O75360 56-141, F88S)
ALX1 [16] = biological target: ALX1 (Homo sapiens, UniProt Q15699 118-204)
MSX2 [17] = biological target: MSX2 (Homo sapiens, UniProt P35548 130-214, R199I)
PRRX1 [18] = biological target: PRRX1 (Homo sapiens, UniProt P54821 80-166)
MSX2 [19] = biological target: MSX2 (Homo sapiens, UniProt P35548 130-214, F161Y)
MSX2 (Homo sapiens, UniProt P35548 130-214, F161Y), sequence (P35548 130-214 F161Y): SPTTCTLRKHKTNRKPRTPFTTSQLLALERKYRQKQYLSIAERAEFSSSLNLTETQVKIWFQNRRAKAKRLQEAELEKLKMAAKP

SHOX (Homo sapiens, UniProt O15266 103-189), sequence (O15266 103-189): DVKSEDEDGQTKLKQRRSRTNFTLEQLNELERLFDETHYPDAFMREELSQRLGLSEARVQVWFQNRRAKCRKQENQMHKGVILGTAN
SHOX (Homo sapiens, UniProt O15266 103-189, R173C), sequence (O15266 103-189 R173C): as the sequence (O15266 103-189) above, with R71C counted along it
ALX4 (Homo sapiens, UniProt Q9H161 200-286), sequence (Q9H161 200-286): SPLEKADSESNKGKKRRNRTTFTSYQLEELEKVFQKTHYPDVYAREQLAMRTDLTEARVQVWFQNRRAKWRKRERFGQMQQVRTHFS
HESX1 (Homo sapiens, UniProt Q9UBX0 95-180), sequence (Q9UBX0 95-180): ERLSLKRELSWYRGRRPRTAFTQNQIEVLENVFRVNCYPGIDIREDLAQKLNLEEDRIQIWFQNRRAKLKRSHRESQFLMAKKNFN
HESX1 (Homo sapiens, UniProt Q9UBX0 95-180, F115L), sequence (Q9UBX0 95-180 F115L): as the sequence (Q9UBX0 95-180) above, with F21L counted along it
ALX4 (Homo sapiens, UniProt Q9H161 200-286, Q225E), sequence (Q9H161 200-286 Q225E): as the sequence (Q9H161 200-286) above, with Q26E counted along it
PROP1 (Homo sapiens, UniProt O75360 56-141), sequence (O75360 56-141): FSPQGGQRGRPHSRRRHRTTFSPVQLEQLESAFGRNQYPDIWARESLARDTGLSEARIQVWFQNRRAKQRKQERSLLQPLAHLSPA
ALX3, sequence (O95076 139-225 L168Q): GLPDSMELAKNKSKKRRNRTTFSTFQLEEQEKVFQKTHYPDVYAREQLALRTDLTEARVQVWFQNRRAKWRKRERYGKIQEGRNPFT
HESX1 (Homo sapiens, UniProt Q9UBX0 95-180, R109Q), sequence (Q9UBX0 95-180 R109Q): as the sequence (Q9UBX0 95-180) above, with R15Q counted along it
HESX1 (Homo sapiens, UniProt Q9UBX0 95-180, P111T), sequence (Q9UBX0 95-180 P111T): as the sequence (Q9UBX0 95-180) above, with P17T counted along it
ALX1 (Homo sapiens, UniProt Q15699 118-204, L144V), sequence (Q15699 118-204 L144V): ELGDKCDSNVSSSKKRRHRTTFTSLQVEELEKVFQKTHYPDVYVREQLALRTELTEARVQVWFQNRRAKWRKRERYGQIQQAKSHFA
ALX1 (Homo sapiens, UniProt Q15699 118-204), sequence (Q15699 118-204): as the sequence (Q15699 118-204 L144V) above, with V27L counted along it
PROP1 (Homo sapiens, UniProt O75360 56-141, F88S), sequence (O75360 56-141 F88S): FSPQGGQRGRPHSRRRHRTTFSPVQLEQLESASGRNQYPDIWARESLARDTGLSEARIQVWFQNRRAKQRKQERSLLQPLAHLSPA
HESX1 (Homo sapiens, UniProt Q9UBX0 95-180, R165K), sequence (Q9UBX0 95-180 R165K): as the sequence (Q9UBX0 95-180) above, with R71K counted along it
PRRX1 (Homo sapiens, UniProt P54821 80-166, F113S), sequence (P54821 80-166 F113S): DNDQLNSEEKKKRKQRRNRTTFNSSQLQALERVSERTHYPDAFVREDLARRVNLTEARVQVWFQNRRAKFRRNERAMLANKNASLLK
ALX1 (Homo sapiens, UniProt Q15699 118-204, L144R), sequence (Q15699 118-204 L144R): as the sequence (Q15699 118-204 L144V) above, with V27R counted along it
PROP1 (Homo sapiens, UniProt O75360 56-141, R99H), sequence (O75360 56-141 R99H): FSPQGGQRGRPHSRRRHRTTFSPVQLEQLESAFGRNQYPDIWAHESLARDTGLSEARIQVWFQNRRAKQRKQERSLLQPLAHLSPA
PRRX1 (Homo sapiens, UniProt P54821 80-166), sequence (P54821 80-166): as the sequence (P54821 80-166 F113S) above, with S34F counted along it
MSX2 (Homo sapiens, UniProt P35548 130-214, R199I), sequence (P35548 130-214 R199I): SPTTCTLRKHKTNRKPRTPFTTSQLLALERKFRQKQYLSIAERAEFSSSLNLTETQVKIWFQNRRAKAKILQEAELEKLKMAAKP

Sequence | binding signal (HESX1 [1]) | binding signal (SHOX [2]) | binding signal (HESX1 [3]) | binding signal (SHOX [4]) | binding signal (HESX1 [5]) | binding signal (HESX1 [6]) | binding signal (HESX1 [7]) | binding signal (ALX4 [8]) | binding signal (PRRX1 [9]) | binding signal (ALX4 [10]) | binding signal (ALX1 [11]) | binding signal (ALX1 [12]) | binding signal (PROP1 [13]) | binding signal (PROP1 [14]) | binding signal (ALX3) | binding signal (PROP1 [15]) | binding signal (ALX1 [16]) | binding signal (MSX2 [17]) | binding signal (PRRX1 [18]) | binding signal (MSX2 [19])
CTTGCGGC | 6.55 upbm affinity estimate (log intensity, higher = more binding, comparable within an allelic series) | 7.11 upbm affinity estimate (log intensity, higher = more binding, comparable within an allelic series) | 6.49 upbm affinity estimate (log intensity, higher = more binding, comparable within an allelic series) | 7.22 upbm affinity estimate (log intensity, higher = more binding, comparable within an allelic series) | 6.47 upbm affinity estimate (log intensity, higher = more binding, comparable within an allelic series) | 6.52 upbm affinity estimate (log intensity, higher = more binding, comparable within an allelic series) | 6.53 upbm affinity estimate (log intensity, higher = more binding, comparable within an allelic series) | – | – | – | – | – | – | – | – | – | – | – | – | –
AATTAAGA | 11.6 upbm affinity estimate (log intensity, higher = more binding, comparable within an allelic series) | 11.7 upbm affinity estimate (log intensity, higher = more binding, comparable within an allelic series) | 11.6 upbm affinity estimate (log intensity, higher = more binding, comparable within an allelic series) | 9.59 upbm affinity estimate (log intensity, higher = more binding, comparable within an allelic series) | 9.03 upbm affinity estimate (log intensity, higher = more binding, comparable within an allelic series) | 10.5 upbm affinity estimate (log intensity, higher = more binding, comparable within an allelic series) | 7.79 upbm affinity estimate (log intensity, higher = more binding, comparable within an allelic series) | 13.6 upbm affinity estimate (log intensity, higher = more binding, comparable within an allelic series) | 11.2 upbm affinity estimate (log intensity, higher = more binding, comparable within an allelic series) | 12.8 upbm affinity estimate (log intensity, higher = more binding, comparable within an allelic series) | 11.7 upbm affinity estimate (log intensity, higher = more binding, comparable within an allelic series) | 11.3 upbm affinity estimate (log intensity, higher = more binding, comparable within an allelic series) | 11.2 upbm affinity estimate (log intensity, higher = more binding, comparable within an allelic series) | 10.9 upbm affinity estimate (log intensity, higher = more binding, comparable within an allelic series) | 10.4 upbm affinity estimate (log intensity, higher = more binding, comparable within an allelic series) | 7.71 upbm affinity estimate (log intensity, higher = more binding, comparable within an allelic series) | 12.1 upbm affinity estimate (log intensity, higher = more binding, comparable within an allelic series) | – | – | –
AATTAGCA | 11.6 upbm affinity estimate (log intensity, higher = more binding, comparable within an allelic series) | 11.6 upbm affinity estimate (log intensity, higher = more binding, comparable within an allelic series) | 11.6 upbm affinity estimate (log intensity, higher = more binding, comparable within an allelic series) | 9.43 upbm affinity estimate (log intensity, higher = more binding, comparable within an allelic series) | 8.94 upbm affinity estimate (log intensity, higher = more binding, comparable within an allelic series) | 10.4 upbm affinity estimate (log intensity, higher = more binding, comparable within an allelic series) | 7.45 upbm affinity estimate (log intensity, higher = more binding, comparable within an allelic series) | 13.6 upbm affinity estimate (log intensity, higher = more binding, comparable within an allelic series) | 11 upbm affinity estimate (log intensity, higher = more binding, comparable within an allelic series) | 12.7 upbm affinity estimate (log intensity, higher = more binding, comparable within an allelic series) | 11.5 upbm affinity estimate (log intensity, higher = more binding, comparable within an allelic series) | 11.1 upbm affinity estimate (log intensity, higher = more binding, comparable within an allelic series) | 11.1 upbm affinity estimate (log intensity, higher = more binding, comparable within an allelic series) | 10.9 upbm affinity estimate (log intensity, higher = more binding, comparable within an allelic series) | 10.3 upbm affinity estimate (log intensity, higher = more binding, comparable within an allelic series) | 7.78 upbm affinity estimate (log intensity, higher = more binding, comparable within an allelic series) | 12.2 upbm affinity estimate (log intensity, higher = more binding, comparable within an allelic series) | 12.2 upbm affinity estimate (log intensity, higher = more binding, comparable within an allelic series) | 13.2 upbm affinity estimate (log intensity, higher = more binding, comparable within an allelic series) | –
AATTAGTG | 12.1 upbm affinity estimate (log intensity, higher = more binding, comparable within an allelic series) | 12 upbm affinity estimate (log intensity, higher = more binding, comparable within an allelic series) | 12.2 upbm affinity estimate (log intensity, higher = more binding, comparable within an allelic series) | 9.65 upbm affinity estimate (log intensity, higher = more binding, comparable within an allelic series) | 9.26 upbm affinity estimate (log intensity, higher = more binding, comparable within an allelic series) | 10.9 upbm affinity estimate (log intensity, higher = more binding, comparable within an allelic series) | 7.88 upbm affinity estimate (log intensity, higher = more binding, comparable within an allelic series) | 13.9 upbm affinity estimate (log intensity, higher = more binding, comparable within an allelic series) | 11.2 upbm affinity estimate (log intensity, higher = more binding, comparable within an allelic series) | 13.2 upbm affinity estimate (log intensity, higher = more binding, comparable within an allelic series) | 11.8 upbm affinity estimate (log intensity, higher = more binding, comparable within an allelic series) | 11.4 upbm affinity estimate (log intensity, higher = more binding, comparable within an allelic series) | 11.3 upbm affinity estimate (log intensity, higher = more binding, comparable within an allelic series) | 11.4 upbm affinity estimate (log intensity, higher = more binding, comparable within an allelic series) | 10.7 upbm affinity estimate (log intensity, higher = more binding, comparable within an allelic series) | 7.69 upbm affinity estimate (log intensity, higher = more binding, comparable within an allelic series) | 12.5 upbm affinity estimate (log intensity, higher = more binding, comparable within an allelic series) | 12.6 upbm affinity estimate (log intensity, higher = more binding, comparable within an allelic series) | 13.3 upbm affinity estimate (log intensity, higher = more binding, comparable within an allelic series) | 13.2 upbm affinity estimate (log intensity, higher = more binding, comparable within an allelic series)
